Source: PubChem (several laboratories)
Hits are enriched below; roughly 3.6% of the tested compounds scored in any of these assays.
ERa SRC1 inh: blocks coactivator binding to human estrogen receptor alpha; P03372; TR-FRET ER-alpha LBD / SRC-1 peptide, estradiol-bound; inhibition, % at 25.6 µM; 86,000 tested, 1.7% active; AID 629; in the data active = inhibition above about 50%
Candida biofilm: kills Candida albicans biofilms. inhibition, % at 6 µM. 85,000 tested, 0.14% active. C. albicans biofilm + clotrimazole, Alamar Blue. AID 834;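 active = inhibition above 20%; inactive = inhibition below 20%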;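 also: preformed 24 hr biofilms exposed to compound for 48 hr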
ERb coact inh: ER-beta (human) coactivator binding inhibition; Q92731; AID 633; TR-FRET ER-beta LBD / SRC1-Cy5 peptide binding; receptor agonist-loaded with 1 µM estradiol; 86,000 tested, 1.3% active; inhibition, % at 25.6 µM;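 active = compounds whose percent inhibition of the receptor-coactivator binding signal exceeds about 50% in the single-dose screen, limit read from the data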
Target sequence (Q92731 whole entry, looked up, the tested form may be a part): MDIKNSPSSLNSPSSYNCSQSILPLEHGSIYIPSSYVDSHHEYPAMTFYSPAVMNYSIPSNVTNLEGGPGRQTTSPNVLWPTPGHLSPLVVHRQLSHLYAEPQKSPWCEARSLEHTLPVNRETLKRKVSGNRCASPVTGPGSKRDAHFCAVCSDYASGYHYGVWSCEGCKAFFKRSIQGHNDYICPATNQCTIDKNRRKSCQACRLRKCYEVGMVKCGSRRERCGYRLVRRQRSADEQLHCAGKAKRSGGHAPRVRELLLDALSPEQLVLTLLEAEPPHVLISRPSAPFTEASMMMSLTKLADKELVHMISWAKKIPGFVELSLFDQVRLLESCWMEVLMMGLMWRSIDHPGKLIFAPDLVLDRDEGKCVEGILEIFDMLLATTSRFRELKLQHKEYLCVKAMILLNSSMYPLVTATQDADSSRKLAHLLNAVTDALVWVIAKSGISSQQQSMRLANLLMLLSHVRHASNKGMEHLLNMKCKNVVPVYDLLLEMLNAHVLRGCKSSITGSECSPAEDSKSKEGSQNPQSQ
Smad3 inh: inhibitors of human Smad3 transcription factor binding; AID 630; inhibition, % at 25 µM; P84022; 88,000 tested, 0.29% active; TR-FRET Smad3/Dy647-FoxH1 peptide binding, europium anti-His;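 active = compounds that reduce the energy-transfer binding signal between the protein and its labelled peptide by more than half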
ERa coact pot: enhances coactivator binding to human estrogen receptor alpha; P03372; TR-FRET ERalpha-LBD/SRC-Cy5 coactivator binding, 2 h; 100 = basal binding, no effect; coactivator binding (% of control), % at 25.6 µM; 86,000 tested, 1.3% active; AID 639; in the data active = activity above about 200%;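 also: binding measured in presence of low estradiol as agonist stimulus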
Numbers stand for hits; 0 = inactive; - = no result given; [ ] = another dose, or the depositor's remark.

SMILES	ERa SRC1 inh	Candida biofilm	ERb coact inh	Smad3 inh	ERa coact pot
O=c1/c(=C/c2ccco2)sc2n1CN(c1ccccc1)CN=2	0	0	0	0	0
CSc1cc(-c2ccccc2)n(Cc2c(Cl)cccc2Cl)c(=O)c1C#N	0	0	0	0	0
CCC(=O)Nc1nonc1-c1nc2ccccc2n1Cc1ccccc1	0	-	0	0	0
Cc1nn(Cc2ccc(C(=O)Nc3nc4c(C)cccc4s3)o2)c(C)c1Br	50.3	0	0	0	0
O=c1oc2ccccc2cc1NCc1ccccc1O	0	22.3	0	0	0
CC(=O)C1=C(O)C(=O)N(Cc2ccco2)C1c1ccccc1 (centres undefined)	0	0	0	0	0
COc1ccc(-c2nc(Cn3c(SCc4ccccc4F)nc4ccncc43)c(C)o2)cc1	0	0	0	0	458.4[fluorescence artefact?]
Cc1ccc2c(CC(=O)OCc3csc(C)n3)coc2c1	0	0	0	0	0
CCC(=O)N1CCN(c2ccc(Cl)cc2NC(=O)Cc2ccc(Cl)cc2)CC1	0	0	0	0	0
COc1ccc(-c2nc(C#N)c(N3CCC(C(N)=O)CC3)o2)cc1	0	0	0	0	0
Cc1nc(SCC(=O)c2cccs2)c2oc3ccccc3c2n1	0	0	0	0	0
CC(=O)NCCOC(=O)Nc1ccncc1	55	0	0	0	0
CCc1nc(SCC(=O)Nc2nccs2)c2oc3ccccc3c2n1	56[fluorescence artefact?]	0	0	0	0
Nc1nc(N2C(=O)C3CC=CCC3C2=O)nn1-c1ccccc1 (centres undefined)	57	0	0	0	0
COc1ccc(NC(=O)c2cc(Cl)ccc2NC(=O)c2ccco2)c(OC)c1	0	0	0	0	217[fluorescence artefact?]
CCOC(=O)C1CCCN(C(=O)COC(=O)C2=COCCO2)C1 (centres undefined)	0	0	0	0	0
O=C(O)C/C(=C/c1ccccc1)C(=O)O	-	-	-	0	-
O=c1cc(CN2CCN(c3ccccc3)CC2)c2cc(O)c(-c3ccccc3)cc2o1	79[fluorescence artefact?]	0	0	0	0
O=C(CSc1ncnc2c1oc1ccccc12)NCc1ccc(F)cc1	0	0	57[fluorescence artefact?]	0	784[fluorescence artefact?]
Cc1nc2ccccc2n2c(-c3ccccc3)c3c(=O)n(C)c(=O)n(C)c3c12	0	0	0	0	0
CCCc1cc(=O)oc2cc(OCC(=O)Nc3cc(C)on3)ccc12	0	0	0	0	820[fluorescence artefact?]
N#Cc1cc2c(nc1SCc1cccnc1)CCC2	0	0	0	0	0
O=C(N/N=C/c1cccc(Oc2ccc([N+](=O)[O-])cc2[N+](=O)[O-])c1)c1cncc(Br)c1	96	0	0	0	0
COc1ccccc1/C=c1\sc2nc(-c3ccncc3)nn2c1=O	0	0	0	0	0
Cc1cc(C)n(-c2ccc(C(=O)OCC(=O)c3ccc(Br)s3)cc2)n1	0	0	0	0	207
SMILES	ERa SRC1 inh	Candida biofilm	ERb coact inh	Smad3 inh	ERa coact pot
[O-][n+]1c2c(c3c4non(O)c4ccc31)CCCC2	0	0	0	0	0
CCCCCCC1CCC(C(=O)NC(CCSC)C(=O)NC(C(=O)OC)C(C)C)CC1 (centres undefined)	0	37	0	0	0
CCc1cc2c(=O)n(CC)c(SC(C)C(=O)Nc3c(C)n(C)n(-c4ccccc4)c3=O)nc2s1 (centres undefined)	0	0	55.5	0	0
COCCn1nnnc1CN1CCC(O)(c2cccc(C(F)(F)F)c2)CC1	0	0	0	0	0
COc1cccc(-c2nnc(NC(=O)Cc3cccs3)s2)c1	63.1	0	0	0	0
CC(C)CCN1CC(O)=C(c2nc(-c3ccc(Cl)cc3)cs2)C1=N	0	0	0	0	219
CCOC(=O)N1CCN(C(=O)Cn2ncn3nc(-c4cccs4)cc3c2=O)CC1	0	0	0	0	0
Cc1cc(C)c(S(=O)(=O)NCc2ccc3c(c2)cc(C)n3C)c(C)c1	0	0	0	0	257[fluorescence artefact?]
O=C(Nc1nnc(-c2ccc3c(c2)OCCO3)o1)c1ccc(Cc2ccccc2)cc1	0	0	65[fluorescence artefact?]	0	351[fluorescence artefact?]
COc1ccc(C(=O)Cn2nnc(-c3cccs3)n2)cc1	0	0	78.0[fluorescence artefact?]	0	0
ON=Cc1cccn1-c1ccccc1	0	-	0	0	0
CCOC(=O)c1oc2ccccc2c1NC(=O)c1cccc(OC)c1	0	0	0	0	0
N#Cc1ccc(NC(=O)c2cc3cc4c5c(c3oc2=N)CCCN5CCC4)cc1	64	0	0	0	0
O=C(CCCn1c(=S)[nH]c2cc3c(cc2c1=O)OCO3)N1CCc2ccccc2C1	0	0	51	0	0
Cc1ccc(-c2cc(-c3ccc(Cl)cc3)c(C#N)c(N)n2)o1	0	0	0	0	0
COc1ccc(/C(O)=C2\C(=O)C(=O)N(Cc3ccco3)C2c2cc(OC)ccc2OC)cc1 (centres undefined)	0	0	0	0	0
Cc1ccc(-c2cc(-c3ccc(C)o3)nc(N)c2C#N)cc1	0	0	0	0	0
CN(C)Cc1cc(C(C)(C)C)ccc1-c1ccc(C(C)(C)C)cc1CN(C)C	-	-	-	70	-
Cc1cc(C(=O)CSc2nnc(-c3cccnc3)n2-c2ccccc2F)c(C)n1C	69.9	0	0	0	0
CCCCn1nnnc1NCc1ccc(N(CC)CC)cc1	0	0	0	0	0
CSc1nnc2c3cc(F)ccc3n(Cc3ccccc3)c2n1	0	0	0	0	336.3
C/C(=N\S(=O)(=O)c1ccc(Cl)c(Cl)c1)OCC(C)(C)C	-	-	-	0	-
CCOc1ccccc1N1CSC2=C(C#N)C(c3c(OC)ccc4ccccc34)CC(=O)N2C1 (centres undefined)	0	0	0	0	376
CC(C)c1nnc(NC(=O)Cc2cccs2)s1	0	0	0	0	0
COC(=O)c1ccc(CSc2nnc(SCc3ccc(C(=O)OC)o3)s2)o1	0	0	0	0	0
SMILES	ERa SRC1 inh	Candida biofilm	ERb coact inh	Smad3 inh	ERa coact pot
CCCSc1nnc(NC(=O)Nc2ccc(F)cc2)s1	0	0	0	0	246.9
S=c1[nH]nc(Cc2sc(-c3ccccc3)nc2-c2ccccc2)o1	0	0	0	0	0
Nc1nc2c(ncn2[C@@H]2CC[C@@H](CO)O2)c(=O)n1C(=O)c1ccccc1	-	-	-	0	-
CC(C)=CC(=O)OCC(=O)Nc1ncc(Cl)c(C)c1Cl	0	0	0	0	0
C=CCn1cnc2scc(-c3ccc(C)cc3)c2c1=O	0	0	0	0	0
CCCc1cc(=O)oc2cc(OCC(=O)N3CCc4ccccc43)ccc12	0	0	0	0	335[fluorescence artefact?]
CN(CC(O)COc1ccc(S(=O)(=O)N2CCOCC2)cc1)C1CCCCC1 (centres undefined)	0	0	78	0	0
Cc1ccc(-c2nc3s/c(=C\c4ccco4)c(=O)n3n2)cc1	96[fluorescence artefact?]	0	58	0	0
Cc1ccc(-c2nn3c(C)nnc3s2)cc1NC(=O)c1ccc(-c2cccc(Cl)c2)o1	66.2	0	0	0	0
N#Cc1c(N)oc(-c2ccc3c(c2)OCO3)c1-c1ccc2c(c1)OCO2	73	0	73	0	0
CC(C)CC(=O)Nc1cccc(C(=O)Nc2ccccc2C(=O)O)c1	0	0	0	0	0
Cc1nn(Cc2ccc(Cl)cc2)c(C)c1NC(=O)C1CC=CCC1C(=O)O (centres undefined)	0	0	0	0	0
N#CCCS(=O)(=O)c1nnnn1-c1ccccc1	60.9	0	58.1	0	0
